Screening results as filed in PubChem BioAssay.
Shown are actives, neighbours in structure and some others; about 19% of the full set was active somewhere.
DT40 TDP1 CPT: DT40-hTDP1 cell growth loss with CPT. chicken DT40 Tdp1-/-;hTDP1 cells + 20 nM CPT, ATP luminescence, 48 h. AID 686979. Potency, µM (titrated, usually from 46.2 µM), inactives show top-dose activity change, negative = growth inhibition, most hits filed as inhibitors. 420,000 tested, 12% active; note: potency is the fitted concentration of half-maximal effect; nearly all actives have a fitted effect of over 55% in size
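Chicken DT40 Tdp1-/- cells complemented with human TDP1, 400 cells/well, exposed to compounds plus 20 nM camptothecin for at least 48 h at 37 C; viability read as ATP content by CellTiter-Glo luminescence.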
HT1080 IDH1KD tx: HT-1080 IDH1 knockdown cell toxicity (counter line); AID 686971; 360,000 tested, 2% active; Potency, µM (top dose mostly 46.1 µM), inactives show top-dose activity, negative = toxicity, hits mostly cytotoxic; HT-1080 IDH1 knockdown viability, ATP luminescence, 48 h;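 note: potency is the fitted concentration of half-maximal effect; 0% = DMSO wells and -100% = cell-free medium wells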
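% activity derives from luminescence (CellTiter-Glo), normalised to DMSO and no-cell wells. HT-1080-IDH1KD cells, 750/well, had 48 h compound exposure at 37 °C.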
ELG1 repair inh: inhibitors of ELG1-dependent DNA repair in HEK293T cells | HEK293T ELG1-luciferase reporter, luminescence, 16 h; DNA damage induced by 5-fluorouridine | Potency, µM (highest dose often 46.1 µM), inactives show at the highest dose activity change, negative = inhibition, most hits filed as inhibitors | 330,000 tested, 2.3% active; note: potency is the fitted concentration of half-maximal effect; nearly all actives have a fitted effect of over 55% in size
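5-Fluorouridine DNA damage + compound/DMSO, 2,000 cells/well, 16 h, 37 °C/5% CO2. ONE-Glo, 30 min RT, luminescence. Readout = decrease in reporter signal.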
HT1080NT lethal: kills 2HG-producing HT-1080-NT fibrosarcoma cells | HT-1080-NT fibrosarcoma viability, CellTiter-Glo ATP luminescence, 48 h | Potency, µM (series often up to 46.1 µM), inactives show at the highest dose activity, negative = less viability, hits mostly cytotoxic | 360,000 tested, 1.6% active;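 note: NT is the 2HG producing partner of a matched IDH1 knockdown line; potency is the fitted concentration of half-maximal effect; 0% = DMSO-treated cells and -100% = media-only wells without cells; nearly all actives have a fitted effect of over 55% in size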
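HT-1080-NT fibrosarcoma cells (2HG-overproducing), 750 cells/well in RPMI with 5% FBS, dosed after 2 h and incubated 48 h at 37C. CellTiter-Glo luminescence normalized to DMSO and no-cell wells; concentration-response curves fitted and classed.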
IL-1B inflam inh: inflammasome signaling inhibition, IL-1 beta readout; 360,000 tested, 4.7% active; activity change, % at 57.5 µM; THP-1 LPS/ATP IL-1B secretion, AlphaLISA, 16 h; hits give low values; AID 743279; in the data active = activity change below about -50%; inconclusive = mostly about -30% to -49%
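Secreted IL-1B measured by AlphaLISA bead assay after 16 h compound exposure of THP-1 cells; compounds (final up to 57.5 uM) added 1 h before LPS (250 ng/mL) and ATP (1.25 mM) stimulation; lower signal means less secretion.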
DT40 TDP1 no CPT: qHTS for Inhibitors of human tyrosyl-DNA phosphodiesterase 1 (TDP1): qHTS in cells in absence of CPT | Potency, µM (top dose mostly 46.2 µM), for inactives: top-dose activity change, negative = growth inhibition, hits mostly inhibitors | 420,000 tested, 15% active | DT40 Tdp1-/- hTDP1 cells, no CPT, ATP luminescence, 48 h; note: potency is the fitted concentration of half-maximal effect; nearly all actives have a fitted effect of over 55% in size
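A cellular qHTS used chicken DT40 cells lacking endogenous Tdp1 but carrying stably transfected human TDP1. Compounds were applied without camptothecin, and cell growth kinetics were judged by ATP-dependent luminescence after ≥48 hr.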
Starred values were filed as active, the others as inactive; ? = inconclusive; · = not tested or not shown. Unless noted, calls come from the whole dose curve; as a rule, active = well fitted curve in the direction sought with a large enough effect; inconclusive = small, poorly fitted or top-dose-only effect, or another doubt; inactive = no such curve, though single readings can be large; an effect the other way counts as inactive or inconclusive. Unless noted, % is set by controls: 0 for no effect and ±100 for the full control effect.

SMILES	DT40 TDP1 CPT	HT1080 IDH1KD tx	ELG1 repair inh	HT1080NT lethal	IL-1B inflam inh	DT40 TDP1 no CPT
Cc1nn(Cc2ccc([N+](=O)[O-])cc2)c(=O)n1N(C)c1ncc(C(F)(F)F)cc1Cl	?	-15%	-12%	-19%	-3	11µM*
COc1ccc(CCn2c3c(c(=O)[nH]c2=O)C(NC(=O)c2ccccc2OC)(C(F)(F)F)C(=O)N3)cc1OC (stereo not drawn)	-15%	·	·	·	·	-6%
CCC(C)[C@H](NC(=O)[C@@H]1Cc2ccccc2CN1)C(=O)Nc1ccc2c(c1)OCO2 (stereo partly drawn)	?	-2%	?	-4%	-18	-3%
COc1ccc(NC(=O)c2ccc(-n3cccn3)c([N+](=O)[O-])c2)cc1	5%	3%	-4%	1%	?	?
Cc1ccc(-c2nc3ccc(C)cn3c2Cc2ccccn2)cc1	?	-8%	·	-7%	0	18µM*
O=C(OCC(=O)N1CCCC1)c1ccc(S(=O)(=O)Nc2ccccc2)cc1	-11%	9%	-2%	6%	131	-8%
COc1ccc(C(CNC(=O)c2cc(SC)ccc2Cl)N(C)C)cc1 (stereo not drawn)	?	1%	?	-2%	?	0%
COC(=O)c1sc(=S)n(-c2ccccc2OC)c1N	-7%	0%	26%	2%	35	-12%
O=C(c1nc2ncccn2n1)N1CCOc2ccc(C(O)C(c3ccccc3)c3ccccc3)cc2C1 (stereo not drawn)	?	·	·	·	·	-46%
CCc1nc2ccc(C(=O)NCCCN3CCCC3=O)cn2c1N(CC)Cc1cccc(Br)c1	21µM*	0%	·	-19%	1	?
COCCn1c(C)cc(O)c(C(c2ccccc2Cl)N2CCCCC2)c1=O (stereo not drawn)	0%	·	·	·	·	2%
CC(=O)N1c2ccc(S(=O)(=O)N3CCC(C(=O)NCc4ccc(Cl)cc4)CC3)cc2CC1C (stereo not drawn)	18µM*	-3%	10µM*	-23%	5	?
CCN(CC)c1ccc(C(=O)NCc2ccc3c(c2)CCN3C(=O)c2ccc(F)cc2)cc1	5.8µM*	·	·	·	·	4.6µM*
Cc1ccc(S(=O)(=O)NC(CC(C)C)C(=O)N2CCN(C/C=C/c3ccccc3)CC2)cc1 (stereo not drawn)	16µM*	-1%	?	-12%	-16	16µM*
Cc1cccc(C)c1NC(=O)C(C1CC1)n1c(-c2ccc(C(F)(F)F)cc2)nc2ccccc21 (stereo not drawn)	?	-13%	·	-22%	0	18µM*
CC(C)(C)c1ccc(OCC(=O)N(c2ccccn2)C2CCCCC2)cc1	?	10%	-11%	12%	16	15µM*
CC(=O)Nc1ccc(S(=O)(=O)NC2(C(F)(F)F)NC(=O)N(CCc3ccc(F)cc3)C2=O)cc1 (stereo not drawn)	-11%	·	·	·	·	-10%
Cc1cc(C)nc(NC(=NCCc2c[nH]c3ccccc23)NC(=O)c2ccco2)n1	21µM*	-16%	12µM*	-12%	-28	10µM*
O=C(CSc1n[nH]c(-c2ccccn2)n1)Nc1ccc(Cl)cc1	6.5µM*	?	21µM*	?	52	4.6µM*
COCCN1C[C@@H](CO)O[C@@H](n2cnc3c(N4CCN(c5ccccc5)CC4)ncnc32)C1	-17%	?	·	8%	34	?
C(=C\n1nnc2ccccc21)/c1ccc[nH]1	18µM*	10%	?	7%	-10	23µM*
CCC(C(=O)NC1CCC(C)CC1)n1nc(C)c2sc3ccccc3c2c1=O (stereo not drawn)	15µM*	·	·	·	·	15µM*
O=C(NCCN1CCOCC1)c1ccc(Cl)c(S(=O)(=O)N2CCCCC2)c1	-23%	0%	-7%	-3%	0	-1%
C/C(=N\NC(=O)c1cccc(Br)c1)c1ccccn1	0.73µM*	?	?	?	-15	0.92µM*
N#CC1=C(N)N2C(=C(C#N)C1c1cccc(Br)c1)Nc1ccccc12 (stereo not drawn)	3.7µM*	?	2.9µM*	?	-119*	3.3µM*
SMILES	DT40 TDP1 CPT	HT1080 IDH1KD tx	ELG1 repair inh	HT1080NT lethal	IL-1B inflam inh	DT40 TDP1 no CPT
CCc1nc2ccccc2c(C(=O)OCC(=O)Nc2cccc(S(=O)(=O)N3CCOCC3)c2)c1C	16µM*	?	?	?	-78*	18µM*
CCCNC(=O)N(C)C[C@H]1Oc2ncc(C#CCc3ccccc3)cc2C(=O)N([C@H](C)CO)C[C@H]1C	29µM*	-3%	·	-10%	-27	10µM*
COc1ccc(CCN(C)C(=O)Cn2c(=O)oc3ccccc32)cc1OC	-1%	0%	14%	14%	24	-12%
[O-]C(=C(C(=S)Nc1cccc2ccccc12)[n+]1ccccc1)c1ccc2c(c1)OCCO2	-15%	-2%	·	3%	16	?
CCOC(=O)[C@@H]1[C@H]2COc3cc(OC)ccc3[C@@H]2N2C(=O)N(c3ccccc3)C(=O)[C@@]12C	?	2%	?	0%	4	-2%
C[C@H](CO)N1C[C@H](C)[C@@H](CN(C)Cc2cccc(F)c2)Oc2cc(-c3cccc(C#N)c3)ccc2S1(=O)=O	?	-2%	·	-13%	?	23µM*
CCCC(C(=O)NC1CCCC1)N(C(=O)Cn1nnc(-c2ccc(C)o2)n1)C1CCCC1 (stereo not drawn)	?	-25%	?	-18%	-18	?
CCOC(=O)N1CCN(C(=O)CN(C2CCCCC2)S(=O)(=O)c2ccc(C)cc2)CC1	?	20%	?	16%	-5	?
c1ccc(Nc2ccnc(Nc3ccccc3)n2)cc1	?	?	?	-28%	·	21µM*
Cc1c(C(=O)N(Cc2ccccc2F)C2CCS(=O)(=O)C2)oc2ccc(F)cc12 (stereo not drawn)	16µM*	·	·	·	·	21µM*
CN(C)CC/C=C1/c2ccccc2COc2ccc(CC(=O)O)cc21	15%	1%	·	-2%	14	1%
OC(c1cccc(Cl)c1)c1ncc(-c2cccc(C(F)(F)F)c2)[nH]1 (stereo not drawn)	?	?	·	?	-16	23µM*
CNC(=O)c1c(NC(=O)C2=COCCO2)sc2c1CCN(C(=O)OC)C2	-4%	0%	13%	-2%	-6	-8%
CC1CCN(S(=O)(=O)c2ccc(Oc3ccc([N+](=O)[O-])cc3)cc2)CC1	16µM*	5%	-11%	?	?	16µM*
